Assay results published in PubChem BioAssay AID651551 (Sanford-Burnham Center for Chemical Genomics, 2012).

assay: GAPDH versus PEG-3 reporter suppression – cell-based, luminescence, counter-screen for PEG-3 promoter inhibitor project, SAR follow-up (AID 651551); settings: HeLa PEG-Prom / GAPDH luciferase reporter, 6 or 24 h, run 2, 24 h; at 99 µM (top of the series)

| SMILES | inhibition % (higher = more inhibition) [%] |
| --- | --- |
| CCn1nc(C(=O)Nc2nc(-c3ccccn3)cs2)c2ccccc2c1=O | 53.9 |
| COCCCNC(=O)c1ccc(Cn2c(=O)c3ccccc3n(Cc3ccccc3C#N)c2=O)cc1 | 78 |
| O=C(Nc1nc2ccccc2s1)c1nn(-c2ccccc2)c(=O)c2ccccc12 | 60.8 |
| Cc1nc(NC(=O)c2ccccc2)sc1-c1csc(Nc2ccccc2Cl)n1 | 60.8 |
| COc1ccc(Cl)cc1Nc1nc(-c2sc(NC(=O)c3ccccc3)nc2C)cs1 | 75.6 |
| CCCn1nc(C(=O)Nc2nc(-c3ccccn3)cs2)c2ccccc2c1=O | 71.7 |
| Cc1cc(NC(=O)c2ccccc2)n(-c2nc3ccccc3n2C)n1 | 4.57 |
